This is part of a sample that, as a whole, favours compounds with a hit. Of some 79,000 tested, about 15% had one in any assay. Activity calls are given as the source filed them. Rule as the data show it: active = growth inhibition above about 70%; inactive = the rest.
Legend:
[1] = NCI Yeast Anticancer Drug Screen. Data for the rad52 strain (AID 147);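 also: 0% = growth of vehicle-treated control cultures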; conditions: S. cerevisiae rad52 mutant growth inhibition, stronger effect = higher value
How it was run: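 Here a repair-compromised yeast strain receives each compound; its growth is then quantified and normalised to vehicle-only controls.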

[2] = NCI Yeast Anticancer Drug Screen. Data for the wt1 strain (AID 149);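 also: 0% = growth of vehicle-treated wt1 cultures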; conditions: S. cerevisiae wt1 strain (SPY 50644) growth inhibition, stronger effect = higher value
How it was run: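 wt1 strain grown with compound or vehicle; inhibition taken from the growth difference.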

[3] = NCI Yeast Anticancer Drug Screen. Data for the rad50EPP+ strain (AID 151);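 also: 0% = growth of vehicle-treated control cultures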; conditions: S. cerevisiae rad50 mutant strain, stronger effect = higher value
How it was run: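 Read-out is yeast growth inhibition relative to vehicle; cells used were the rad50EPP+ strain.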

[4] = NCI Yeast Anticancer Drug Screen. Data for the mgt1 strain (AID 153); conditions: S. cerevisiae mgt1 mutant growth inhibition, stronger effect = higher value
How it was run: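 Measured: inhibition of mgt1 yeast growth by compound, normalized to vehicle-treated cultures.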

[5] = NCI Yeast Anticancer Drug Screen. Data for the rad50 strain (AID 155);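 also: 0% = growth of vehicle-only cultures of the same strain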; conditions: S. cerevisiae rad50 strain growth inhibition, stronger effect = higher value
How it was run: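 DNA repair mutant yeast, compound exposure, growth read-out; inhibition is taken relative to vehicle.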

[6] = NCI Yeast Anticancer Drug Screen. Data for the mec2-1 strain (AID 157); conditions: S. cerevisiae mec2-1 strain, stronger effect = higher value
How it was run: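 Using mec2-1 yeast: add compound, measure growth, express inhibition versus vehicle-treated cultures.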

[7] = NCI Yeast Anticancer Drug Screen. Data for the rad14 strain (AID 159);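 also: 0% = growth of vehicle-treated control cultures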; conditions: S. cerevisiae rad14 strain growth inhibition, stronger effect = higher value
How it was run: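 DNA repair-defective yeast, compound-exposed; % growth inhibition derived by comparison with vehicle-treated controls.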

[8] = NCI Yeast Anticancer Drug Screen. Data for the sgs1 mgt1 strain (AID 161);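 also: 0% = growth of cultures given vehicle only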; conditions: S. cerevisiae sgs1 mgt1 strain, stronger effect = higher value
How it was run: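 This yeast growth screen uses a strain with defined DNA-repair lesions; compound-treated growth is compared with vehicle-treated growth.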

[9] = NCI Yeast Anticancer Drug Screen. Data for the CLN2oe strain (AID 163);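 also: 0% = growth of vehicle-only control cultures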; conditions: S. cerevisiae CLN2oe strain, stronger effect = higher value
How it was run: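 Whole-cell yeast growth assay. A strain engineered for altered cell-cycle control received compound, and inhibition relative to vehicle-treated cultures was recorded.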

[10] = NCI Yeast Anticancer Drug Screen. Data for the cln2 rad14 strain (AID 165);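 also: 0% = growth equal to vehicle treated cultures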; conditions: S. cerevisiae cln2 rad14 strain, stronger effect = higher value
How it was run: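 Yeast strain cln2 rad14, bearing defects in cell cycle control and DNA repair, serves as the test system; values reflect growth inhibition compared with vehicle.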

[11] = NCI Yeast Anticancer Drug Screen. Data for the bub3 strain (AID 167); conditions: S. cerevisiae bub3 mutant strain, stronger effect = higher value
How it was run: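 In this screen, a yeast mutant lacking normal mitotic checkpoint function is challenged with compound. Relative growth versus vehicle gives the inhibition value.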

[12] = NCI Yeast Anticancer Drug Screen. Data for the wt2 strain (AID 169);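 also: 0% = growth of vehicle-treated yeast cultures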; conditions: S. cerevisiae wt2 strain growth inhibition, stronger effect = higher value
How it was run: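 Treated yeast vs. vehicle-treated yeast: growth inhibition determined.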

[13] = NCI Yeast Anticancer Drug Screen. Data for the mlh1 rad18 strain (AID 175); conditions: S. cerevisiae mlh1 rad18 strain growth inhibition, stronger effect = higher value
How it was run: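 Steps: expose repair-defective yeast to compound; measure growth; express inhibition against vehicle-treated controls.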

[14] = NCI Yeast Anticancer Drug Screen. Data for the rad18 strain (AID 177); conditions: S. cerevisiae rad18 mutant growth inhibition, stronger effect = higher value
How it was run: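 Measured value is growth inhibition of a yeast strain bearing a DNA repair alteration, referenced to vehicle-treated cells.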

[15] = NCI Yeast Anticancer Drug Screen. Data for the mlh1 strain (AID 171);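 also: 0% = growth of vehicle-treated control cultures of the same strain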; conditions: S. cerevisiae mlh1 strain growth inhibition, stronger effect = higher value
How it was run: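 A yeast strain with a defined genetic lesion serves as the test organism. Cultures receive compound or vehicle, and growth is measured.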

[16] = NCI Yeast Anticancer Drug Screen. Data for the sgs1 strain (AID 173);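 also: 0% = growth of vehicle-only control cultures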; conditions: S. cerevisiae sgs1 mutant, stronger effect = higher value
How it was run: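 A genetically defined yeast mutant is incubated with the test compound, and its growth is compared to that of the same strain given vehicle.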

[17] = at 5.0 µM (retest, dose inferred, filed as 0.5)
[18] = at 50.0 µM (retest, dose inferred, filed as 5.0)

Measured: growth inhibition

Nc1ncncc1C(C1=C(O)COC1=O)C1=C(O)COC1=O
inactive: [1]; at 1.2 µM 2% | [1]; at 3.7 µM -1% | [1]; at 11.0 µM -1% | [1]; at 33.0 µM -2% | [1]; at 100.0 µM 0% | [2]; at 1.2 µM 1% | [2]; at 3.7 µM 4% | [2]; at 11.0 µM -3% | [2]; at 33.0 µM 0% | [2]; at 100.0 µM 1% | [3]; at 1.2 µM 6% | [3]; at 3.7 µM 10% | [3]; at 11.0 µM 10% | [3]; at 33.0 µM 6% | [3]; at 100.0 µM 2% | [4]; at 1.2 µM -2% | [4]; at 3.7 µM -4% | [4]; at 11.0 µM -6% | [4]; at 33.0 µM -2% | [4]; at 100.0 µM -2% | [5]; at 1.2 µM 2% | [5]; at 3.7 µM 2% | [5]; [17] -10% | [5]; at 11.0 µM -2% | [5]; at 33.0 µM 0% | [5]; [18] 15% | [5]; at 50.0 µM 8.05% | [5]; at 100.0 µM 1% | [6]; at 1.2 µM 4% | [6]; at 3.7 µM 7% | [6]; [17] -15% | [6]; at 11.0 µM 8% | [6]; at 33.0 µM 8% | [6]; [18] -16% | [6]; at 50.0 µM 5.95% | [6]; at 100.0 µM 0% | [7]; at 1.2 µM -2% | [7]; at 3.7 µM -4% | [7]; at 11.0 µM -2% | [7]; at 33.0 µM -5% | [7]; at 100.0 µM -2% | [8]; [17] -10% | [8]; [18] 13% | [8]; at 50.0 µM 8% | [9]; at 1.2 µM -7% | [9]; at 3.7 µM -16% | [9]; at 11.0 µM -6% | [9]; at 33.0 µM -8% | [9]; at 100.0 µM -8% | [10]; [17] -5% | [10]; [18] 0% | [10]; at 50.0 µM 35.1% | [11]; at 1.2 µM -2% | [11]; at 3.7 µM -1% | [11]; [17] 1% | [11]; at 11.0 µM -1% | [11]; at 33.0 µM -2% | [11]; [18] 19% | [11]; at 50.0 µM -6.55% | [11]; at 100.0 µM -8% | [12]; at 1.2 µM 1% | [12]; at 3.7 µM 1% | [12]; at 11.0 µM -1% | [12]; at 33.0 µM 0% | [12]; at 100.0 µM 1% | [13]; [17] 2% | [13]; [18] 57% | [13]; at 50.0 µM 4.8% | [14]; at 1.2 µM 1% | [14]; at 3.7 µM 0% | [14]; at 11.0 µM -1% | [14]; at 33.0 µM -3% | [14]; at 100.0 µM -4%

S=c1[nH]nc(Nc2ccc(Cl)cc2)s1
inactive: [1]; at 1.2 µM -6% | [1]; at 3.7 µM -9% | [1]; at 11.0 µM 1% | [2]; at 1.2 µM 1% | [2]; at 3.7 µM 4% | [2]; at 11.0 µM 6% | [2]; at 33.0 µM 36% | [3]; at 1.2 µM -2% | [3]; at 3.7 µM -10% | [3]; at 11.0 µM 13% | [3]; at 33.0 µM 27% | [3]; at 100.0 µM 23% | [4]; at 1.2 µM -1% | [4]; at 3.7 µM -7% | [4]; at 11.0 µM -2% | [4]; at 33.0 µM -8% | [4]; at 100.0 µM 19% | [5]; at 1.2 µM -7% | [5]; at 3.7 µM -13% | [5]; [17] -150% | [5]; at 11.0 µM -10% | [5]; at 33.0 µM -17% | [5]; [18] 32% | [5]; at 100.0 µM 42% | [6]; at 1.2 µM -1% | [6]; at 3.7 µM -1% | [6]; [17] -49% | [6]; at 11.0 µM -6% | [6]; at 33.0 µM 3% | [7]; at 1.2 µM -3% | [7]; at 3.7 µM 1% | [7]; at 11.0 µM 0% | [7]; at 33.0 µM 46% | [8]; [17] -61% | [9]; at 1.2 µM -7% | [9]; at 3.7 µM -7% | [9]; at 11.0 µM -13% | [9]; at 33.0 µM -11% | [10]; [17] -55% | [11]; at 1.2 µM -3% | [11]; at 3.7 µM -1% | [11]; [17] -67% | [11]; at 11.0 µM -7% | [11]; at 33.0 µM -10% | [11]; [18] 38% | [11]; at 100.0 µM 9% | [15]; at 1.2 µM -7% | [15]; at 3.7 µM -2% | [15]; at 11.0 µM -4% | [15]; at 33.0 µM 8% | [15]; at 100.0 µM 61% | [16]; at 1.2 µM -14% | [16]; at 3.7 µM -7% | [16]; at 11.0 µM 2% | [16]; at 33.0 µM 37% | [13]; [17] -149% | [13]; [18] 19% | [14]; at 1.2 µM -3% | [14]; at 3.7 µM 2% | [14]; at 11.0 µM -4% | [14]; at 33.0 µM 38%
active: [1]; at 33.0 µM 70% | [1]; at 100.0 µM 96% | [2]; at 100.0 µM 89% | [5]; at 50.0 µM 92.8% | [6]; [18] 93% | [6]; at 50.0 µM 91.8% | [6]; at 100.0 µM 91% | [7]; at 100.0 µM 96% | [8]; [18] 86% | [8]; at 50.0 µM 89% | [9]; at 100.0 µM 73% | [10]; [18] 83% | [10]; at 50.0 µM 90.5% | [11]; at 50.0 µM 88.8% | [16]; at 100.0 µM 91% | [13]; at 50.0 µM 92.6% | [14]; at 100.0 µM 94%

— PubChem BioAssay (NCI)
